In the library only some 13% were active in any assay of this set; here they are far more common.
USP8 block – blocks human USP8 ubiquitin-rhodamine cleavage; purified USP8, Ub-rhodamine cleavage fluorescence, 30 min; inhibition, % at 20 µM; actives 4.2% (n = 47,000)
USP28 inh – blocks human USP28 ubiquitin-rhodamine cleavage | actives 3% (n = 47,000) | inhibition, % at 25 µM | purified USP28, Ub-rhodamine cleavage fluorescence, 30 min | Q96RU2
USP30 block – inhibitors of human USP30 deubiquitinase; purified USP30, Ub-rhodamine cleavage fluorescence; AID 1645860; actives 5.3% (n = 47,000); inhibition, % at 25 µM
USP10 inh – blocks human USP10 ubiquitin-rhodamine cleavage | Q14694 | purified USP10, Ub-rhodamine fluorescence, 60 min | inhibition, % at 20 µM | actives 1.1% (n = 47,000) | AID 1645856
USP17 block – human USP17-like deubiquitinase inhibition; inhibition, % at 50 µM; A8MUK1; purified USP17, Ub-rhodamine cleavage fluorescence, 3 h; actives 6.5% (n = 47,000); AID 1645855
* hit, by the source's call; i = inactive; nt = not tested or not shown. No stated cut-off is given here; in the data, active means inhibition above about 30%; inactive means the rest.

SMILES	USP8 block	USP28 inh	USP30 block	USP10 inh	USP17 block
CCn1c(=O)c(CCC(=O)NCc2ccccc2)nc2c(C)nn(-c3ccccc3)c21	-4	-11	-18	-3	-18
O=C(C1CCCC1)N1CCC2(CC1)Nc1cccnc1NC2=NCc1ccccc1	-218	-218	i	-2	-193
O=C(Nc1ccc(Oc2cccc3cccnc23)cc1)c1cccs1	-138	86*	-27	3	-21
Clc1cncc(Oc2nc(-c3cccnc3)nc3ccccc23)c1	6	-4	8	-3	63*
CC1CCN(S(=O)(=O)N2CCCC(C(=O)N3CCN(C)CC3)C2)CC1 (stereo not drawn)	-1	2	16	-1	-21
CC(=O)c1cccc(NC(=O)c2ccc3[nH]c4c(c3c2)CC(C)CC4)c1 (stereo not drawn)	83*	16	-6	-3	54*
CCOc1ccccc1C(=O)Oc1ccc(-n2cnnn2)cc1	13	13	18	-1	6
O=C(Cn1cc(C(=O)c2ccccc2)c(=O)c2cc(F)ccc21)Nc1ccc2c(c1)OCCO2	-139	-32	-103	27	-34
Cc1ccc2c(c1)CN(S(C)(=O)=O)CC1(CCN(Cc3cnc(C)nc3)CC1)O2	-5	-16	-7	-2	-8
CCc1c(C)nc2c(-c3ccccc3)c(Cc3ccccc3)[nH]n2c1=O	62*	12	27	16	17
CC(C)CCNC(=O)c1ccc2c(=O)n(C3CCCC3)c(=O)[nH]c2c1	34*	11	18	9	3
O=C(NC1CCCc2ccccc21)c1cc(=O)[nH]c2ccccc12 (stereo not drawn)	0	-4	-44	4	41*
CCc1ccc(S(=O)(=O)Nc2ccc3[nH]ncc3c2)cc1	35*	9	0	1	7
Cc1cc(NC(=O)Cn2c(=O)n(Cc3ccco3)c(=O)c3ccc(C(=O)NCCc4ccccc4)cc32)n[nH]1	87*	84*	74*	66*	82*
COc1ccc(C(=O)N(Cc2ccco2)Cc2ccco2)cc1Cl	-4	3	-2	4	4
CC1(C)CC(=O)C2=C(C1)Nc1ccccc1N(C(=O)CCC(=O)O)C2c1ccc(-c2cccc([N+](=O)[O-])c2)o1 (stereo not drawn)	-87	4	-42	-2	-1
Cc1cc(Cl)ccc1NC(=O)N1C[C@@H]2C[C@H](NS(C)(=O)=O)[C@H]1C2	8	5	24	1	15
CC(C)C(NC(=O)COc1ccccc1)C(=O)N1CCc2[nH]c3ccccc3c2C1 (stereo not drawn)	63*	-16	-156	-4	9
COc1ccc(-c2nnc(SCc3ccc(C#N)cc3)o2)cc1	0	1	46*	6	0
COc1ccc(Nc2nnc(Cc3ccc(Cl)cc3)c(=O)[nH]2)cc1	92*	-8	4	39*	-3
Cc1cc(C)n(-c2ccc(C(=O)Nc3cccc(S(=O)(=O)N4CCCC4)c3)cc2)n1	-18	69*	74*	12	29
O=C(COc1ccccc1)Nc1ccc(-c2nc3cnccc3o2)c(O)c1	84*	-33	-16	25	0
Cc1ccccc1NC(=O)N1CC2CN(S(=O)(=O)c3ccc(F)cc3)CC(C1)O2	2	-6	3	0	-5
O=C(Cn1c(=O)n(Cc2ccc(F)cc2)c(=O)c2ncccc21)NCc1ccc(F)cc1	44*	-8	-56	-1	nt
Cc1nc2ccc(NC(=O)/C=C/c3cn(-c4ccccc4)nc3-c3cccnc3)cc2s1	38*	5	11	0	-10
SMILES	USP8 block	USP28 inh	USP30 block	USP10 inh	USP17 block
Cc1ccc(NCc2cc3c(-c4cccc(F)c4)nn(-c4ccccc4)c3[nH]c2=O)cc1C	37*	-77	-349	36*	-88
CCc1ccc(NS(=O)(=O)c2c[nH]c3ccc([N+](=O)[O-])cc23)cc1	2	25	66*	14	60*
CCn1ncc(CN(C)C(=O)c2cnn3c(C(F)F)cc(-c4ccc(OC)cc4)nc23)c1C	-1	10	19	-1	0
O=C(CN1CCN(c2ccc(F)cc2)CC1)Nc1nc2ccccc2s1	-37	6	12	1	-2
COCCN1C(=O)c2ccccc2C(C(=O)Nc2ccccn2)C12CCCCC2 (stereo not drawn)	-18	-6	-30	-6	0
Cc1ccc(NC(=O)Cn2cc(S(=O)(=O)N3CCCCC3)ccc2=O)cc1	13	20	44*	6	12
COc1ccc(-c2cc3c(=O)n(CC(=O)Nc4ccccc4F)ccn3n2)cc1OC	-2	-3	9	-1	70*
